The assay relates to Leishmania donovani. The assay can be described thus: Leishmania intramacrophage assay. The format is functional, organism-based. The arrangement: scale not given: in the data most compounds retested in dose-response had high values.

Out of some 69,000 compounds screened, about 1,000 (1.4%) showed an effect of 50% or more. For the sample, strong results were picked, then their nearest neighbours and some compounds at random.

This is an account of results in ChEMBL document CHEMBL3988442, “University of Dundee, Small-Polar-MMV Screening Library” (2021).

Consider `O=C(NCCc1ccccc1)NCCN1CCC(c2cccs2)CC1`, for which the “Percent Effect” value (30.3 µM, […]) came out at 51.71%.

For `COCC(=O)NC1CC2(CCN(Cc3ccco3)CC2)c2ccccc21.O=C(O)C(F)(F)F` (centres undefined), the “Percent Effect” value (30 µM, 30.03 µM) was -18.66%.

For `CCOCC1CCN(C(=O)Nc2ccc(-c3csnn3)cc2)C1` (centres undefined), the “Percent Effect” value (30.3 µM, […]) is reported as -4.056%.

With `CCCC(=O)NC1CCN(c2ccccc2S(=O)(=O)CC)CC1`, for the setting “30 µM”, the “Percent Effect” value is -8.378%.

Consider `Cc1ccc(C2(CN3CCN(c4ncccn4)CC3)CCNCC2)nc1`, for which, under “30.3 µM, […]”, the “Percent Effect” value is on record as -2.357%.

`CSCC(=O)N1CCCN(c2ccccc2C)CC1`: the “Percent Effect” value (30 µM, 30.03 µM) is reported as 12.81%.

Take `Cc1ccc(C)c(N2CCN(CC3(O)CCNC3)CC2)c1` (centres undefined): the “Percent Effect” value (30.3 µM, […]) is given as 98.99%.

Turning to `Cc1ccccc1N1CCCN(CC2(O)CCCNC2)CC1` (centres undefined), the “Percent Effect” value (30.3 µM, […]) amounted to 97.82%.

`CCOc1ccccc1N1CCN(CC2(O)CCCNC2)CC1` (centres undefined): the “Percent Effect” value (30.3 µM, […]) came to 12.99%.

On to `Cc1ccc(NCC2(O)CCNCC2)cc1C`, for which, where the note is “30.3 µM, […]”, the “Percent Effect” value is -19.76%.

Consider `OC(CNCCc1nnc2ccccn12)c1ccc2c(c1)OCO2` (centres undefined), for which the “Percent Effect” value (30.3 µM, […]) worked out at 14.08%.

For the compound `CCn1c(CN2CCCC2)nnc1C1CCN(Cc2ccc(C)o2)CC1`, the “Percent Effect” value (30 µM, 30.03 µM) was found to be 43.06%.

Turning to `CC[C@@]1(O)CCN(C(=O)CCSCc2ccc(F)cc2)C[C@H]1O`, the “Percent Effect” value (30.3 µM, […]) was -8.433%.

As for `CCc1cnc(CN(C)C2CCN(CC3CCN(C(C)=O)CC3)C2)o1` (centres undefined), where the note is “30.3 µM, […]”, the “Percent Effect” value was found to be 21.9%.

On to `CCc1cnc(CN(C)C2CCN(CC3CCC3)C2)o1` (centres undefined), for which the “Percent Effect” value (30.3 µM, […]) is given as 50.08%.

Consider `CCc1cnc(CN(C)C2CCN(CC3CCOCC3)C2)o1` (centres undefined), for which the “Percent Effect” value (30.3 µM, […]) was determined as 46.35%.

On to `CC1(C)CN(Cc2csc(CS(C)(=O)=O)n2)Cc2ccccc21`, for which the “Percent Effect” value (30.3 µM, […]) was -3.043%.

With `Cc1cccc(N2CCN(CCNC(=O)c3ccnn3C)CC2)c1`, for the setting “30 µM, 30.03 µM”, the “Percent Effect” value was determined as 32.04%.

On to `Fc1ccc(C(CNc2ccncn2)N2CCCC2)cc1` (centres undefined), for which the “Percent Effect” value (30.3 µM, […]) is recorded as 64.07%.

`Fc1ccc(C(CNc2ccncn2)N2CCCCC2)cc1` (centres undefined): the “Percent Effect” value (30.3 µM, […]) amounted to 33.33%.

As to `Fc1ccccc1C(CNc1ccncn1)N1CCCC1` (centres undefined), under “30.3 µM, […]”, the “Percent Effect” value is listed as 13.69%.

Regarding `O=C(CCN1CCCCO1)NCc1cn2c(n1)SCC2`, the “Percent Effect” value (30.3 µM, […]) is recorded as -7.597%.

For the compound `CC(CNC(=O)c1cnc[nH]1)Oc1ccc(Cl)cc1` (centres undefined), for the setting “30.3 µM, […]”, the “Percent Effect” value was -8.982%.

In the case of `CS(=O)(=O)Cc1nc(CNc2ccc(F)c(F)c2)cs1`, the “Percent Effect” value (30.3 µM, […]) is -2.721%.

As to `Cc1cc(C)n(CCCn2cncc2-c2ccc3c(c2)CC(C)N3C)n1.Cl` (centres undefined), where the note is “30.3 µM, […]”, the “Percent Effect” value is 2.187%.

With `Cc1nonc1OCCNC(=O)COc1ccc(F)cc1F`, for the setting “30.3 µM, […]”, the “Percent Effect” value stood at 56.45%.

Regarding `Cc1noc(Cl)c1CC(=O)NCCOc1ccc(F)cc1F`, the “Percent Effect” value (30.3 µM, […]) turned out to be 8.93%.

Consider `Cc1nonc1OCCNC(=O)COc1ccc(Cl)cc1Cl`, for which, for the setting “30.3 µM, […]”, the “Percent Effect” value worked out at 19.12%.

For `O=C(c1ccc(COc2ccc(Cl)cc2)o1)N1N=CCC1(O)C(F)(F)F` (centres undefined), the “Percent Effect” value (30.3 µM, […]) is -74.85%.

As for `CCSCCC(C)N(C)C(=O)c1ccc(C)o1` (centres undefined), the “Percent Effect” value (30.3 µM, […]) is 26.69%.

Take `Cn1ccnc1CN1CCc2c(COCC3CC3)nn(C)c2C1`: the “Percent Effect” value (30.3 µM, […]) came to 17.02%.

In the case of `Cc1cc(CN2CC[C@@H]3[C@@H](CCC(=O)N3CCc3c[nH]cn3)C2)oc1C`, the “Percent Effect” value (30.3 µM, […]) amounted to 21.24%.

For `O=C(c1nnn(-c2ccccc2Cl)c1-c1ccccn1)N1CCSCC1`, the “Percent Effect” value (30.3 µM, […]) is 1.038%.

With `CC(=O)NCCC(=O)NC(C)c1sc(-c2ccccc2F)nc1C` (centres undefined), the “Percent Effect” value (30.3 µM, […]) was -1.241%.

As to `CCC(=O)NCC(=O)NC(C)c1sc(-c2ccccc2F)nc1C` (centres undefined), the “Percent Effect” value (30.3 µM, […]) is listed as 52.49%.

`COCC(=O)NC(C)c1sc(-c2ccccc2F)nc1C` (centres undefined): the “Percent Effect” value (30.3 µM, […]) turned out to be 18.86%.

As to `CC(CNC(=O)Nc1cn[nH]c1)N1CCCC1` (centres undefined), the “Percent Effect” value (30 µM) came to 4.879%.

Turning to `CC(=O)N(C)c1nc(CN2CCN(Cc3nccn3C)CC2)cs1`, where the note is “30.3 µM, […]”, the “Percent Effect” value is 5.012%.

As to `O=S(=O)(c1c(Cl)nc2sccn12)N1CCC2(CCNCC2)C1`, the “Percent Effect” value (30.3 µM, […]) was 51.47%.

In the case of `CN1CCCC2(CCN(S(=O)(=O)c3c(Cl)nc4sccn34)C2)C1=O` (centres undefined), the “Percent Effect” value (30.3 µM, […]) came out at 41%.

Take `O=S(=O)(c1c(Cl)nc2sccn12)N1CCCC2(CCNC2)C1` (centres undefined): the “Percent Effect” value (30.3 µM, […]) stood at 49.51%.

For the compound `CSCCc1n[nH]c2c1CN(S(=O)(=O)c1c(C)nn(C)c1C)CC2`, the “Percent Effect” value (30.3 µM, […]) was -0.401%.

For the compound `CCCSc1ccccc1NC(=O)N1CCN(C(=O)c2ccc[nH]2)CC1`, the “Percent Effect” value (30.3 µM, […]) stood at 22.55%.

Turning to `c1ccc(-c2nc3c(c(NCc4nnc5n4CCC5)n2)CCNC3)cc1`, under “30.3 µM, […]”, the “Percent Effect” value was found to be 11%.

In the case of `c1ccc(-c2nc3c(c(NCc4n[nH]c5c4CCC5)n2)CCNC3)cc1`, the “Percent Effect” value (30.3 µM, […]) came to 100.2%.

For the compound `c1coc(-c2nc3c(c(NCc4n[nH]c5c4CCC5)n2)CCNCC3)c1`, for the setting “30.3 µM, […]”, the “Percent Effect” value is on record as 1.11%.

For `Cc1ncsc1CN1CC(C)(C2CC2)CC1=O` (centres undefined), the “Percent Effect” value (30.3 µM, […]) is reported as -1.864%.

`CC(=O)N1CCC(C)(c2cc(C(=O)NCC(C)(C)C)nc(C)n2)CC1`: the “Percent Effect” value (30.3 µM, […]) was -26.7%.

Turning to `Cc1cc(NC2CCN(Cc3ccccn3)CC2)n2nc(C)c(C)c2n1`, where the note is “30.3 µM, […]”, the “Percent Effect” value is on record as 27.06%.

In the case of `Cc1n[nH]c2ncc(CNC3CCN(Cc4ccccn4)CC3)cc12.Cl`, under “30.3 µM, […]”, the “Percent Effect” value came to 23.69%.

`Cc1[nH]c2ccc(CNC3CCN(Cc4ccccn4)CC3)cc2c1C`: under “30.3 µM, […]”, the “Percent Effect” value is given as 65.08%.

Regarding `Cc1cc2[nH]c(=O)c(=O)[nH]c2cc1S(=O)(=O)NC1CCCCC1`, the “Percent Effect” value (30.3 µM, […]) was 4.835%.

For `Cc1cc2[nH]c(=O)c(=O)[nH]c2cc1S(=O)(=O)NC1CCC(C)CC1` (centres undefined), the “Percent Effect” value (30.3 µM, […]) came out at 6.826%.

As to `Cc1cc2nc(O)c(O)nc2cc1S(=O)(=O)NC1CC1`, the “Percent Effect” value (30.3 µM, […]) was determined as 53.32%.
